Results filed as inconclusive are left out. The source holds several records for some structures; these can differ, active in one and inactive in another. Activity calls are given as the source filed them. Rule for the calls: active = hit-call score of the fitted dose curve at least 0.9, where 1 is the maximum; inconclusive = response in the unintended direction; inactive = score below 0.9.
Molecular target: rat Peripheral-type Benzodiazepine Receptor (PBR), Tspo (gene 24230) (UniProt P16257)
Test: NVS_MP_rPBR: NovaScreen (NVS) Membrane Protein Assay for rat Peripheral-type Benzodiazepine Receptor (PBR) (AID 2283335)
Method in brief: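 Rat kidney membranes; radioligand binding with displacement, filter-based scintillation counting, 1 h incubation. Primary screen in duplicate at 25 uM, actives followed in concentration series; loss of binding vs DMSO.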

rat Peripheral-type Benzodiazepine Receptor (PBR), Tspo (gene 24230), sequence (P16257 whole entry, looked up): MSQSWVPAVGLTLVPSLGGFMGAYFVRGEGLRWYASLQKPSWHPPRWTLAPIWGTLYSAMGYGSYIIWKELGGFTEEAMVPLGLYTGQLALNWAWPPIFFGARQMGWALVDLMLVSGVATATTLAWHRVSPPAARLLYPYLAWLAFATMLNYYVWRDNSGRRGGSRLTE

Row | SMILES | outcome | AC50
1 | CCCCCCCC(OC)OC | inactive | –
2 | COc1cc(OC)nc(NC(=O)NS(=O)(=O)Nc2ccccc2C(=O)N(C)C)n1 | inactive | –
3 | CCCCCCCCCCCC | – | 5.18 µM (active)
4 | c1cnc2c(c1)ccc1cccnc12 | inactive | –

Molecular target: bovine Estrogen Receptor (ER), ESR1 (gene 407238) (UniProt P49884)
Sequence (P49884 whole entry, looked up): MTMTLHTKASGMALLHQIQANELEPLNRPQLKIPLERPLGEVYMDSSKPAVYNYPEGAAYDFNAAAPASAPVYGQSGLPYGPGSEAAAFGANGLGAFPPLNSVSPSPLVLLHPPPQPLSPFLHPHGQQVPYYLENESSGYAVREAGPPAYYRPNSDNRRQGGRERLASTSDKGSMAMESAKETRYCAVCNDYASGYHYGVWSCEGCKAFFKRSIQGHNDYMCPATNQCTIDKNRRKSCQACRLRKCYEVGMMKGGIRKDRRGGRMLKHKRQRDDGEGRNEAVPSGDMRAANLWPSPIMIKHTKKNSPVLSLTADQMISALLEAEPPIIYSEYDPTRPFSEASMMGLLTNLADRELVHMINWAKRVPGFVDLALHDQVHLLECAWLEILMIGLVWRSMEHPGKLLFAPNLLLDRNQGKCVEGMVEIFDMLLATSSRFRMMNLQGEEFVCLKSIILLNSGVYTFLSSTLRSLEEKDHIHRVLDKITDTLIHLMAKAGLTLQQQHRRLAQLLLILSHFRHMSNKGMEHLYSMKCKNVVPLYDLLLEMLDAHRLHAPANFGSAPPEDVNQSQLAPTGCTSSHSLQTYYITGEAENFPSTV
Test: NVS_NR_bER: NovaScreen (NVS) Nuclear Receptor Binding Assay for bovine Estrogen Receptor (ER) (AID 2283345);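 note: actives lower the bound radioligand count which means they displace the ER ligand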
Method in brief: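 Scintillation counting of displaced radioligand gave the readout; bovine uterine membrane extract supplied the receptor. Measured 18 h post-dose, normalized to DMSO baseline. Single 25 uM duplicate screen preceded concentration-response follow-up.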

Row | SMILES | outcome | AC50
5 | COC1=CC(=O)C[C@@H](C)[C@]12Oc1c(Cl)c(OC)cc(OC)c1C2=O | inactive | –
6 | C=CC(C)(CCC=C(C)C)OC(C)=O (stereo unspecified) | – | 17.1 µM (active)
7 | CCCCCCCCCCCC[N+](C)(C)CCCCCCCCCCCC | inactive | –
8 | Oc1ccc(Cc2ccccc2O)cc1 | inactive | –
9 | NCc1cccc(CN)c1 | inactive | –
10 | CC1=CC(=O)c2ccccc2C1=O | inactive | –
11 | O=C(c1cc(O)c(O)c(O)c1)c1ccc(O)c(O)c1O | inactive | –
12 | C=CC(=O)OCC(CO)(COCC(COC(=O)C=C)(COC(=O)C=C)COC(=O)C=C)COC(=O)C=C | inactive | –
13 | c1ccc(CNc2ncnc3c2ncn3C2CCCCO2)cc1 (stereo unspecified) | inactive | –
14 | C=C(c1ccc(C(=O)O)cc1)c1cc2c(cc1C)C(C)(C)CCC2(C)C | inactive | –
15 | COc1ccccc1NC(=O)c1cc2ccccc2cc1O | inactive | –
16 | O=C(Nc1cccc([N+](=O)[O-])c1)c1cc2ccccc2cc1O | inactive | –
17 | Oc1c(Cl)cc(Cl)cc1Sc1cc(Cl)cc(Cl)c1O | inactive | –
18 | CCOC(=O)c1nc(C(Cl)(Cl)Cl)n(-c2ccc(Cl)cc2Cl)n1 | inactive | –
19 | CCCCCC(C)OC(=O)COc1ccc(Cl)c2cccnc12 (stereo unspecified) | inactive | –
20 | O=C1Cc2ccccc2N1c1c(Cl)cccc1Cl | inactive | –
21 | CCCCCCOC(=O)c1ccc(O)cc1 | – | 13 µM (active)
22 | Nc1cc(Cl)c(-c2cc(Cl)c(N)cc2Cl)cc1Cl | inactive | –
23 | C[C@]12CC[C@@H]3c4ccc(O)cc4CC[C@H]3[C@@H]1CC[C@@H]2OC(=O)CCC1CCCC1 | – | 0.0684 µM (active)
24 | CCCCCCc1ccc(N)cc1 | inactive | –
25 | CCCCCCCCCCCCOC(=O)c1cc(O)c(O)c(O)c1 | inactive | –

Molecular target: chimpanzee Androgen Receptor (AR), AR (gene 747460) (UniProt O97775)
Sequence (O97775 whole entry, looked up): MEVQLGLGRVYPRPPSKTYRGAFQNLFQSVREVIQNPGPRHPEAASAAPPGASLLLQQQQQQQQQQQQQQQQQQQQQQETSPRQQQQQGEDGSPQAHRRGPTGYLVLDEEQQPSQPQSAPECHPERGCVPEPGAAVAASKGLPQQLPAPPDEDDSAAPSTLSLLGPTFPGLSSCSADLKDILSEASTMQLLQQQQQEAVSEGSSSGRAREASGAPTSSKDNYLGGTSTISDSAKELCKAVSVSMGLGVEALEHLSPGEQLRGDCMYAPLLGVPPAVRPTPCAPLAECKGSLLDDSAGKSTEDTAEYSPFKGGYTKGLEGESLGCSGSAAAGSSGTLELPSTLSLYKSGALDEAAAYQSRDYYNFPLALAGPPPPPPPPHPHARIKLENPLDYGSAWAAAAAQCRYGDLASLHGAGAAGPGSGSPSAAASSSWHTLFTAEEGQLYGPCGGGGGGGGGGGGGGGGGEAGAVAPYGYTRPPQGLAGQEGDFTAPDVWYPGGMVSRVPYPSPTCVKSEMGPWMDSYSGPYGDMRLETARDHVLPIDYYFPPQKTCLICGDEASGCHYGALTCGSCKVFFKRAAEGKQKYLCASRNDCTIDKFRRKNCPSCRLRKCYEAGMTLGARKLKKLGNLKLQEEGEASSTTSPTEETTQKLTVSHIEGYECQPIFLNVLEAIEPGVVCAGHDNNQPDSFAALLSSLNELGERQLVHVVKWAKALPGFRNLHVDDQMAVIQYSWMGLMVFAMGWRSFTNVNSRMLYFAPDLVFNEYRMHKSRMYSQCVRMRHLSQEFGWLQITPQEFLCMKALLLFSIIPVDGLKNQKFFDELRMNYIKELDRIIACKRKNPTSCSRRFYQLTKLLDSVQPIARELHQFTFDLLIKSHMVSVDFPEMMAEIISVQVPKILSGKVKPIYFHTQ
Test: NVS_NR_cAR: NovaScreen (NVS) Nuclear Receptor Binding Assay for chimpanzee Androgen Receptor (AR) (AID 2283346);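 note: radioligand displacement from AR measured by scintillation counting in a cell-free assay; a loss of bound radioligand signal versus DMSO counts as binding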
Method in brief: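 Cell-free competition binding with insect-cell (Sf9/Sf21) extracted chimpanzee AR; scintillation signal from lysate at 72 h. Screened in duplicate at 25 uM, then concentration-response for actives; fitting relative to DMSO.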

Row | SMILES | outcome | AC50
26 | CC(C)(c1ccc(Oc2ccc(N)cc2)cc1)c1ccc(Oc2ccc(N)cc2)cc1 | inactive | –
27 | CC(C)[C@@H]1CC[C@@H](C)C[C@H]1O | – | 0.376 µM (active)
28 | O=C1OC2(c3ccccc31)c1cc(I)c(O)c(I)c1Oc1c2cc(I)c(O)c1I | inactive | 21.6 µM (active)
29 | C[C@]12CC[C@@H]3c4ccc(O)cc4CC[C@H]3[C@@H]1C[C@@H](O)[C@@H]2O | inactive | –
30 | CCC1CO1 (stereo unspecified) | – | 5 µM (active)

Source: PubChem BioAssay (EPA / NIEHS)
